We go through 8 compounds from PubChem BioAssay (Tox21).

The nature of experiment [1]: Nuclear factor erythroid 2-related factor 2/antioxidant responsive element (Nrf2/ARE) small molecule agonists: qHTS cell viability counter screen in human keratinocytes (AID 1919968; active means well fitted curve in the direction sought with a large enough effect in the repeat runs; an effect the other way counts as inactive or inconclusive; further: nearly all actives have a fitted effect of over 55% in size). Put shortly:
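KeratinoSens cells (HaCaT keratinocytes stably carrying an ARE-luciferase reporter) were seeded at 1,500 cells/well and rested 5 h at 37 C/5% CO2. They were then exposed to compounds in DMSO for 23 h. Viability was read by CellTiter-Fluor fluorescence after 1 h.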
For orientation: Quantitative high-throughput screening tests each substance at several concentrations.

Experiment [2] in a line: Nuclear factor erythroid 2-related factor 2/antioxidant responsive element (Nrf2/ARE) small molecule agonists: luciferase reporter gene qHTS assay in human keratinocytes (AID 1919969). Further: nearly all actives have a fitted effect of over 35% in size. Further: potency means the concentration at half of the fitted maximal effect. Background: A reporter such as luciferase makes a cellular process visible.
For experiment [3], the target named is Gonadotropin-releasing hormone receptor (Homo sapiens) (UniProt P30968). As to the kind of experiment: Human gonadotropin-releasing hormone receptor (GnRHR) small molecule agonists, calcium flux assay in GnRHR-HEK293 cells (AID 1920063). Further: nearly all actives have a fitted effect of over 35% in size. The method in brief: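 HEK293 cells stably expressing human GnRHR were plated 18 h at 37 °C, loaded with calcium dye 1 h at 37 °C, then given compound in agonist mode; fluorescence (Ex/Em 480/540) read kinetically for 3 min at 1 s intervals.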
For orientation: Calcium assays in cells follow changes in intracellular calcium, usually with a dye or a luminescent sensor.

In experiment [4] the target is KiSS-1 receptor (Homo sapiens) (UniProt Q969F8). As to the kind of experiment: Human kisspeptin (KISS1R) small molecule agonists, calcium flux assay in KISS1R-HEK293 cells (AID 1920064; active means well fitted curve in the direction sought with a large enough effect in the repeat runs; an effect the other way counts as inactive or inconclusive). The method in brief:
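HEK293 cells stably expressing human KISS1R were plated 18 h at 37 °C, loaded with calcium dye for 1 h at 37 °C, then given compound by pin tool. Fluorescence (Ex/Em 480/540) was read kinetically for 3 min.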

Experiment [5] can be described thus: G protein-coupled receptor (GPCR) small molecule agonists, calcium flux assay: HEK293 wild type cell line counter screen (AID 1920065). The method in brief: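 Cells were plated and cultured 18 h at 37 C/5% CO2, then loaded with calcium dye for 1 h at 37 C. Compounds in DMSO were pin-transferred in agonist mode, and fluorescence (Ex/Em 480/540) was read kinetically for 3 min at 1 s intervals.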

Experiment [6] is described as follows: p53 small molecule agonists, cell-based qHTS assay with rat liver microsomes (AID 1963578). Put shortly:
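Read-out is beta-lactamase reporter fluorescence (LiveBLAzer, 2 h, room temperature, dark) in p53RE-bla cells treated 16 h at 37 C with compound, rat liver microsomes and NADPH, both 0.5 mg/mL final.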

Experiment [7] in a line: p53 small molecule agonists, cell-based qHTS assay (AID 1963582; active means well fitted activation curve with a large enough effect in the signal ratio in the repeat runs, not every such curve was filed as active; the % refers to the signal ratio). The method in brief:
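p53RE-bla beta-lactamase reporter cells rested 5 h at 37 C/5% CO2, then received compounds in DMSO by pin transfer and were incubated 16 h at 37 C. LiveBLAzer B/G FRET substrate was loaded for 2 h at room temperature before fluorescence reading.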

Experiment [8] deals with 5-hydroxytryptamine receptor 2A (Homo sapiens) (UniProt P28223). Nature of the experiment: 5-hydroxytryptamine receptor 2A (HTR2A) small molecule antagonists, cell-based qHTS assay (AID 1963586). Further: nearly all actives have a fitted effect of over 45% in size. Put shortly:
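Antagonist-mode intracellular calcium assay: DOI (4 nM) added after 5 min compound pre-incubation at room temperature to dye-loaded HTR2A-CHO cells. Fluorescence followed for 3 min, sampled every second.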

The target is the same in experiment [9]. Nature of the experiment: 5-hydroxytryptamine receptor 2A (HTR2A) small molecule agonists, cell-based qHTS assay (AID 1963587). Further: nearly all actives have a fitted effect of over 30% in size. The method in brief: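 CHO cells stably expressing human HTR2A, plated 18 h, loaded with calcium dye 1 h at 37 C. Agonist mode: compounds added and intracellular calcium fluorescence recorded kinetically for 2 min at 1 sec intervals.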

The target in experiment [10] is Muscarinic acetylcholine receptor M1 (Homo sapiens) (UniProt P11229). As to the kind of experiment: Cholinergic receptor muscarinic 1 (CHRM1) small molecule agonists, cell-based qHTS assay (AID 1963589). Further: nearly all actives have a fitted effect of over 35% in size. The method in brief: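 CHO cells stably expressing human CHRM1, seeded 18 h at 37 C/5% CO2, dye-loaded 1 h at 37 C, then given compound in agonist mode; intracellular calcium fluorescence read kinetically at 1 s intervals. Fifteen concentrations, three independent runs.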

Experiment [11] is described as follows: cAMP Responsive Elements (CRE) small molecule agonists, cell-based qHTS assay (AID 1963590). Put shortly:
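CRE-bla HEK 293T cells in DMEM with 10% dialyzed FBS, NEAA, pyruvate and 25 mM HEPES were plated 18 h at 37 C/5% CO2, then exposed to compounds in DMSO for 3 h before LiveBLAzer B/G FRET substrate addition.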

Experiment [12] in a line: cAMP Responsive Elements (CRE) small molecule antagonists, cell-based qHTS assay (AID 1963591; active means well fitted inhibition curve with a large enough effect in the signal ratio in the repeat runs, not every such curve was filed as active; the % refers to the signal ratio). Put shortly:
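CRE-bla HEK293T cells were plated 18 h at 37 °C/5% CO2, pinned with compound in DMSO, then stimulated with NKH477 at 0.25 uM final for 3 h. LiveBLAzer B/G FRET substrate was added and plates incubated 2 h at room temperature.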

Experiment [13] has as its target Beta-2 adrenergic receptor (Homo sapiens) (UniProt P07550). As to the kind of experiment: Adrenergic beta2 receptor (ADRB2) small molecule antagonists, cell-based qHTS assay (AID 1963592). Further: series mostly up to about 92 µM; nearly all actives have a fitted effect of over 50% in size. Put shortly:
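Cells (CHO, stable ADRB2 overexpression) incubated 18-20hr at 37C; compounds added from DMSO; agonist mix (1nM isoproterenol, 100uM IBMX, 25uM Ro-20-1724) added; 0.5hr RT; d2-cAMP and anti-cAMP-cryptate added; 1hr RT; 665/615 nm read.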

Experiment [14] has the same target. Nature of the experiment: Adrenergic beta2 receptor (ADRB2) small molecule agonists, cell-based qHTS assay (AID 1963593).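 Further: CHO cells stably overexpressing human ADRB2.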 The method in brief: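 CHO cells stably over-expressing ADRB2 were plated overnight at 37C, then dosed with compounds plus a stimulation mix containing 100uM IBMX and 25uM Ro-20-1724 for 0.5hr at room temperature. cAMP was measured by HTRF competition, 1hr.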

Experiment [15] has as its target D(2) dopamine receptor (Homo sapiens) (UniProt P14416). As to the kind of experiment: Dopamine D2 receptor (DRD2) small molecule agonists, cell-based qHTS assay (AID 1963594). Further: nearly all actives have a fitted effect of over 35% in size. Put shortly: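 HEK293 cells stably expressing human DRD2, pre-treated with PDE inhibitor Ro20-1724 (0.1 mM final) and compound 10 min at room temperature, then stimulated with NKH477 (200nM […]) for 30 min. cAMP read by HTRF (665/620 nm).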

Experiment [16] shares this target. Nature of the experiment: Dopamine D2 receptor (DRD2) small molecule antagonists, cell-based qHTS assay (AID 1963595; active means well fitted inhibition curve with a large enough effect in the signal ratio in the repeat runs, with a control signal flat; the % refers to the signal ratio). Put shortly: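 Antagonism was scored as restored cAMP in HEK293-DRD2 cells. These cells were stimulated with 200 nM NKH477 and 12 nM quinpirole for 30 min at room temperature, in the presence of 0.1 mM Ro20-1724.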
The nature of experiment [17]: p53 small molecule agonists, cell-based qHTS assay with human liver microsomes: qHTS cell viability counter screen (AID 1963579). Further: nearly all actives have a fitted effect of over 45% in size. Put shortly:
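Cells carrying the p53 response-element beta-lactamase reporter are treated for 16 h at 37 C with test compounds in the presence of human liver microsomes and NADPH (both 0.5 mg/mL final); ATP-based CellTiter-Glo luminescence then reports viability.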

A short description of experiment [18]: p53 small molecule agonists, cell-based qHTS assay with rat liver microsomes: qHTS cell viability counter screen (AID 1963580). Further: nearly all actives have a fitted effect of over 45% in size. Put shortly:
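Viability is assessed in parallel with the p53 reporter read: HCT-116 p53RE-bla cells receive compounds plus rat microsomes and NADPH (0.5 mg/mL final apiece), incubate 16 h at 37 C, and then CellTiter-Glo luminescence is recorded.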

The nature of experiment [19]: p53 small molecule agonists, cell-based qHTS assay: qHTS cell viability counter screen (AID 1963581). Further: nearly all actives have a fitted effect of over 45% in size. Put shortly: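 p53RE-bla HCT-116 cells were exposed to compounds for 16 h at 37 C; after the beta-lactamase FRET read in the same wells, CellTiter-Glo was added and luminescence (intracellular ATP) read after 30 min at room temperature.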
For experiment [20], the target named is Muscarinic acetylcholine receptor M1 (Homo sapiens) (UniProt P11229). Nature of the experiment: Cholinergic receptor muscarinic 1 (CHRM1) small molecule antagonists, cell-based qHTS assay (AID 1963588). Further: nearly all actives have a fitted effect of over 40% in size. The method in brief:
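CHRM1-CHO calcium-flux assay, antagonist mode. Cells were seeded 18 h, dye-loaded 1 h at 37 C and given compound for 5 min at RT, then acetylcholine was added at 50nM. FDSS fluorescence was read 3 min; 15 concentrations, three runs.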

Unmarked numbers belong to inactive results. Records with an inconclusive call do not appear. Activity calls are given as the source filed them. Unless noted, the call rests on the fitted dose curve.

Sequence of 5-hydroxytryptamine receptor 2A (Homo sapiens) (P28223 whole entry, looked up): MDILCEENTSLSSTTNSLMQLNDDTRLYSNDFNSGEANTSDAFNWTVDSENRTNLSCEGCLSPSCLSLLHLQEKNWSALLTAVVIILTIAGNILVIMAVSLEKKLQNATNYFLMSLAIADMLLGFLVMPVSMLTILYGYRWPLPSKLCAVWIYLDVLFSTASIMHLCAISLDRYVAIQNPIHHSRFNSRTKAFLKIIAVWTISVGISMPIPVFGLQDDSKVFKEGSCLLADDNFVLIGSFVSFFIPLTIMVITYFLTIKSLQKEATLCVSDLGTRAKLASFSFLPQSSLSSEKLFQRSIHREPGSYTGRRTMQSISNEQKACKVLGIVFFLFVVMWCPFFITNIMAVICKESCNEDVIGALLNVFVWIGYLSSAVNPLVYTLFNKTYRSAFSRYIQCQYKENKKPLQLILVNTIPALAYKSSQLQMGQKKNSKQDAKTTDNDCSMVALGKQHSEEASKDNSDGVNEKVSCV
Sequence of Beta-2 adrenergic receptor (Homo sapiens) (P07550 whole entry, looked up): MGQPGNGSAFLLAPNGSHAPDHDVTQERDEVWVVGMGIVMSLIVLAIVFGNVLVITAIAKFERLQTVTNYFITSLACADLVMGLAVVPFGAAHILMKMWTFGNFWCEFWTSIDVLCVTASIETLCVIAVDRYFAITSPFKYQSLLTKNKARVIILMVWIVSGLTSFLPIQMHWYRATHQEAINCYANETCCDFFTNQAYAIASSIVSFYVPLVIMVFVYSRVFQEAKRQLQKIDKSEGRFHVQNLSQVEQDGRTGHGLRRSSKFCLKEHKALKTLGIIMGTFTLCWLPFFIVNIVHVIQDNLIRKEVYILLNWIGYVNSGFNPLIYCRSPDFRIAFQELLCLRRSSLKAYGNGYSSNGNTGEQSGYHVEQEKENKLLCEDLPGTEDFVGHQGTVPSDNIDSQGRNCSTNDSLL
Sequence of D(2) dopamine receptor (Homo sapiens) (P14416 whole entry, looked up): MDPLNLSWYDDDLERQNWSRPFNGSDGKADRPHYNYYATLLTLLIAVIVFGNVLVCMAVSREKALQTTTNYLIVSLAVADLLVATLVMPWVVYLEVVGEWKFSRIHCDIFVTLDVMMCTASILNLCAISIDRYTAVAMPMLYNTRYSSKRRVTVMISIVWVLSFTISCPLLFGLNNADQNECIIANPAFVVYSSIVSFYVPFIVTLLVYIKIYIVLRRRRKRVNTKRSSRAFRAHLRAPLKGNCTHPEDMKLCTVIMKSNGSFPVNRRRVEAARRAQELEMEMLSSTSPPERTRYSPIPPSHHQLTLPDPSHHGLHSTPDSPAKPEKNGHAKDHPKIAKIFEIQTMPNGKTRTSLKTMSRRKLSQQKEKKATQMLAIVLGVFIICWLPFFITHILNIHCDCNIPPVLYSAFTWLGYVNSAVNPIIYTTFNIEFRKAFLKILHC
Sequence of Gonadotropin-releasing hormone receptor (Homo sapiens) (P30968 whole entry, looked up): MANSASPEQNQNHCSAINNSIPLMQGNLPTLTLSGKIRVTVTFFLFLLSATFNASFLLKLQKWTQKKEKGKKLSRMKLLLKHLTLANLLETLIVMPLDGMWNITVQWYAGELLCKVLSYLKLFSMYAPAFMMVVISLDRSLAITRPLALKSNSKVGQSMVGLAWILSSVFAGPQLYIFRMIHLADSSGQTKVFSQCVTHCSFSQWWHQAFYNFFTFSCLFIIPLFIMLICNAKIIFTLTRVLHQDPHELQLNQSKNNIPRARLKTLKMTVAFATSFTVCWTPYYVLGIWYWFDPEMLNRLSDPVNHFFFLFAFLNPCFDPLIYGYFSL
Sequence of KiSS-1 receptor (Homo sapiens) (Q969F8 whole entry, looked up): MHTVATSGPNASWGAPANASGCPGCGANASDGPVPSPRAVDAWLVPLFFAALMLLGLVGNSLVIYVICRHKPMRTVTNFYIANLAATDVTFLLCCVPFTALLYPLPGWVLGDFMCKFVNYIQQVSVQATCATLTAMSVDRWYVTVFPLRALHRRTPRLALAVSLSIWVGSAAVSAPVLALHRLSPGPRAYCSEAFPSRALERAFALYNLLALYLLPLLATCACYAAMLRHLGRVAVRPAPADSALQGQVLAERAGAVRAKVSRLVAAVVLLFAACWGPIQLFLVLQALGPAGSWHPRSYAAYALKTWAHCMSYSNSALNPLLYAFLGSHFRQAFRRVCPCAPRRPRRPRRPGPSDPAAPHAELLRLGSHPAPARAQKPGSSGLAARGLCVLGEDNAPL
Sequence of Muscarinic acetylcholine receptor M1 (Homo sapiens) (P11229 whole entry, looked up): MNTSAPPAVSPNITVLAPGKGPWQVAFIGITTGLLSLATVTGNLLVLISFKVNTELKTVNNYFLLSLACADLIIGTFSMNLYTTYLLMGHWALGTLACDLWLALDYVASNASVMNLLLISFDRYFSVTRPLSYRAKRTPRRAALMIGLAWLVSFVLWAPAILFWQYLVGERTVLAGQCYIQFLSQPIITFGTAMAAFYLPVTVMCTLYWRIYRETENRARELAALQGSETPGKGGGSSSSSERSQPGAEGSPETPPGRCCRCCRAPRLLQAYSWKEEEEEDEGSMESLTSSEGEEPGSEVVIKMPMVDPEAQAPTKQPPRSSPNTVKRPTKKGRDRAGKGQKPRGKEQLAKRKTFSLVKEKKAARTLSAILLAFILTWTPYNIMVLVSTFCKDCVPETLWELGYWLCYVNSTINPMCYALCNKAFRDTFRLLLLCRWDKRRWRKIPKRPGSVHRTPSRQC

Consider `O=S(=O)(O)CO`, for which the Potency result in [1], in experiment [2], in [3], in [4], in experiment [5] and in experiment [6] was “inactive” throughout. For the same compound, the Potency result in experiment [7], in [8], in experiment [9], in experiment [10], in experiment [11] and in experiment [12] was “inactive” each time. For the same compound, the Potency entry in [13], in [14], in [15] and in experiment [16] was “inactive” throughout.

For the compound `NCCN1CCNC1=O`, the Potency entry in experiment [1], in [2], in [3], in experiment [4], in [5] and in experiment [17] was “inactive” throughout. In addition, the Potency result in [18], in experiment [19], in experiment [7], in experiment [8], in [9] and in experiment [20] was “inactive” in each case. In addition, the Potency result in experiment [11], in experiment [12], in experiment [13] and in experiment [15] was “inactive” throughout.

`CN1N=C(C(N)=O)CCC1=O`: the Potency result in experiment [1], in experiment [2], in [3], in experiment [4], in [5] and in experiment [6] was “inactive” in each case. In addition, the Potency result in experiment [7], in [8], in experiment [9], in experiment [12], in [13] and in experiment [14] was “inactive” each time. Besides, the Potency result in experiment [15] and in experiment [16] was “inactive” in each case.

Regarding `CO[C@@H]1[C@@H](O[C@@H]2O[C@H](C)[C@@H](O[C@H]3C[C@@](C)(O)[C@@H](O)[C@H](C)O3)[C@H](N(C)C)[C@H]2O)[C@@H](CC=O)C[C@@H](C)[C@@H](O[C@@H]2CC[C@H](N(C)C)[C@@H](C)O2)/C=C/C=C/C[C@@H](C)OC(=O)C[C@H]1OC(C)=O`, the Potency result in [1], in [2], in experiment [3], in [4], in [5] and in experiment [17] was “inactive” in each case. The Potency entry in [18], in experiment [19], in experiment [7], in experiment [8], in experiment [9] and in experiment [20] was “inactive” in each case. Further, the Potency entry in [10], in experiment [11], in experiment [12], in [13], in experiment [15] and in experiment [16] was “inactive” throughout.

For `CC1COc2ccccc2N1` (configuration not stated), the Potency entry in experiment [1], in experiment [3], in [4], in [5], in experiment [17] and in experiment [18] was “inactive” in each case. Further, the Potency entry in experiment [19], in [7], in experiment [8], in [9], in experiment [20] and in experiment [10] was “inactive” in each case. For the same compound, the Potency entry in [11], in experiment [12], in experiment [13], in experiment [14], in [15] and in experiment [16] was “inactive” in each case. Moreover, the Potency in [2] was 54.5 µM (active).

Regarding `CC(=O)N(c1onc(C)c1C)S(=O)(=O)c1ccc(N)cc1`, the Potency result in [1], in experiment [2], in [3], in [4], in [5] and in [17] was “inactive” each time. The Potency result in experiment [18], in experiment [19], in experiment [7], in experiment [8], in [9] and in experiment [20] was “inactive” in each case. Also, the Potency entry in [11], in experiment [12], in experiment [13], in experiment [14], in experiment [15] and in [16] was “inactive” in each case.

`CCN(CC)c1ccc(C=O)c(O)c1`: the Potency result in [1], in experiment [2], in [3], in experiment [4], in [5] and in experiment [17] was “inactive” each time. Further, the Potency result in experiment [18], in experiment [19], in [7], in [8], in [9] and in experiment [20] was “inactive” throughout. Besides, the Potency entry in experiment [10], in experiment [11], in experiment [12], in [13], in experiment [15] and in experiment [16] was “inactive” in each case.

In the case of `CCc1cccc(CC)c1NC(=O)C(=O)O`, the Potency result in experiment [1], in experiment [2], in experiment [3], in experiment [4], in experiment [5] and in [17] was “inactive” throughout. Besides, the Potency entry in experiment [19], in experiment [7], in experiment [8], in [9], in [20] and in experiment [10] was “inactive” each time. Moreover, the Potency entry in [11], in experiment [12], in experiment [13], in [14], in experiment [15] and in experiment [16] was “inactive” in each case.
